Data reported in PubChem BioAssay (Tox21).
Values joined by “and” are separate entries in the source; they are usually repeats but may differ in a detail not shown here. Equal entries are not always repeated. Results filed as inconclusive are left out. Where a call stands in place of a potency, no number is given. The source holds several records for some structures; these can differ, active in one and inactive in another. Active and inactive are the calls of the source. Unless noted, calls follow the shape of the dose curve; as a rule, active = well fitted curve in the direction sought with a large enough effect in the repeat runs; inconclusive = weak or mixed curves; inactive = no such curve, though single readings can be large; an effect the other way counts as inactive or inconclusive.

Legend:
[1] = qHTS assay for small molecule agonists of the p53 signaling pathway (AID 651631; calls by dose curve; also: nearly all actives have a fitted effect of over 15% in size)
Method in brief: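 Beta-lactamase reporter activity under p53 response elements was quantified in HCT-116 cells by FRET fluorescence, following 16 h incubation with test compounds at 37 °C and 2 h substrate development at room temperature.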

[2] = qHTS assay for small molecules that induce genotoxicity in human embryonic kidney cells expressing luciferase-tagged ATAD5 (AID 651632); also: nearly all actives have a fitted effect of over 15% in size; also: potency is read from the fitted curve at half-maximal effect
Method in brief: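 HEK293T cells carrying luciferase-tagged ATAD5 were given compound or DMSO vehicle and incubated 16 hr at 37C, 5% CO2. Luciferase activity was read after 30 min at room temperature with Amplite; a rise signals genotoxic stress.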

[3] = qHTS assay for small molecules that induce genotoxicity in human embryonic kidney cells expressing luciferase-tagged ATAD5 - cell viability (AID 651634; calls by dose curve; also: nearly all actives have a fitted effect of over 25% in size)
Method in brief: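 HEK293T cells carrying luciferase-tagged ATAD5, 2,000 cells/well, exposed to compound for 15.5 hr at 37C. Viability read as live-cell protease activity by CellTiter-Fluor fluorescence after 30 min at 37C.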

[4] = qHTS assay for small molecule disruptors of the mitochondrial membrane potential - cell viability (AID 720634; calls by dose curve;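 also: human HepG2 liver cancer cells; series mostly up to about 83 µM; nearly all actives have a fitted effect of over 20% in size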)
Method in brief: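 HepG2 cells, 2,000 per well, attached overnight, then treated 1 hr at 37 C, 5% CO2. Viability read as ATP by CellTiter-Glo luminescence after 30 min at room temperature. Read in the same wells as the m-MPI membrane-potential dye assay.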

[5] = qHTS assay to test for compound auto fluorescence at 590 nm (red) in HepG2 cells (AID 720674)
Method in brief: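 1 hr compound incubation on HepG2 cells, 37 C, 5% CO2; plate read ex 540 nm / em 590 nm; intensities reported as Rose Bengal sodium equivalents.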

[6] = qHTS assay to test for compound auto fluorescence at 460 nm (blue) in HEK293 cells (AID 720678)
Method in brief: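 Measured: blue fluorescence (Ex 405/Em 460 nm) of compound-treated HEK293 cells, incubated overnight at 37C with 5% CO2 and scaled to triamterene equivalents.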

[7] = qHTS assay to test for compound auto fluorescence at 590 nm (red) in HEK293 cells (AID 720679)
Method in brief: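 Using HEK293 cells at 2,000 per well, the screen added 23 nL of each compound after cell attachment and incubated overnight (37C, 5% CO2). The plate reader then captured red-label fluorescence, Ex/Em 540/590nm.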

[8] = qHTS assay to test for compound auto fluorescence at 590 nm (red) in HEK293 cell free culture (AID 720683)
Method in brief: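 Red-channel autofluorescence of compounds in culture medium (DMEM, 10% FBS), no cells, measured at 540/590 nm. Rose Bengal sodium is the reference fluorophore for equivalence.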

[9] = qHTS assay to test for compound auto fluorescence at 590 nm (red) in HepG2 cell free culture (AID 720684)
Method in brief: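 Steps: dispense MEM/10% FBS medium, no cells; pin compound or DMSO vehicle; read red channel, Ex/Em 540/590 nm. Output given as Rose Bengal sodium equivalents.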

[10] = qHTS assay to test for compound auto fluorescence at 460 nm (blue) in HepG2 cell free culture (AID 720685)
Method in brief: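 Compound (23 nL) or DMSO pinned into cell-free MEM with 10% FBS; blue fluorescence read at 405/460 nm excitation/emission, expressed as auto-fluorescence equivalency to triamterene.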

[11] = qHTS assay to test for compound auto fluorescence at 535 nm (green) in HepG2 cell free culture (AID 720686)
[12] = qHTS assay to test for compound auto fluorescence at 460 nm (blue) in HepG2 cells (AID 720687)
Method in brief: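 Blue-channel autofluorescence (Ex/Em 405/460 nm, triamterene-equivalent) was measured after 1 hr compound exposure at 37 C, 5% CO2. Cells were HepG2, plated overnight at 37 C in MEM plus 10% FBS.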

[13] = molecular target: Glucocorticoid receptor (Homo sapiens) (UniProt P04150); test: qHTS assay to identify small molecule agonists of the glucocorticoid receptor (GR) signaling pathway (AID 720691; active = well fitted activation curve with a large enough effect in the signal ratio in the repeat runs, not every such curve was filed as active; the % refers to the signal ratio)
Method in brief: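 GR-bla HeLa cells carrying a GRE-driven beta-lactamase reporter, exposed to compounds for 18 h at 37 C. Reporter activation read as fluorescence after 2 h with LiveBLAzer B/G FRET substrate at room temperature.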

[14] = molecular target: Glucocorticoid receptor (Homo sapiens) (UniProt P04150); test: qHTS assay to identify small molecule antagonists of the glucocorticoid receptor (GR) signaling pathway (AID 720692; active = well fitted inhibition curve with a large enough effect in the signal ratio in the repeat runs, not every such curve was filed as active; the % refers to the signal ratio)
Method in brief: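 GR-bla HeLa cells carrying a GRE-driven beta-lactamase reporter received compound after 4 h plating, then dexamethasone (5 nM final). After 18 h at 37C, the FRET substrate was loaded for 2 h at room temperature and fluorescence read.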

[15] = qHTS assay for small molecule agonists of the p53 signaling pathway - cell viability (AID 651633; calls by dose curve;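 also: p53RE-bla HCT reporter cells with a stable beta-lactamase p53 reporter; series mostly up to about 83 µM; nearly all actives have a fitted effect of over 30% in size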)
Method in brief: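 Viability counter-read: CellTiter-Glo luminescence (30 min, room temperature) in the same p53RE-bla plates. These plates had been exposed to compounds for 16 h at 37 C.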

[16] = qHTS assay for small molecule disruptors of the mitochondrial membrane potential (AID 720635); also: potency is read from the fitted curve at half-maximal effect
Method in brief: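 Mitochondrial membrane potential tracked with Mito-MPS dye, red aggregates (ex 540/em 590 nm) against green monomers (ex 490/em 535 nm). Compound treatment 1 hr at 37C, dye 30 min in HepG2.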

[17] = qHTS assay to test for compound auto fluorescence at 535 nm (green) in HepG2 cells (AID 720675)
[18] = qHTS assay to test for compound auto fluorescence at 535 nm (green) in HEK293 cells (AID 720680)
[19] = qHTS assay to test for compound auto fluorescence at 535 nm (green) in HEK293 cell free culture (AID 720682)
Method in brief: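 Each library compound, or DMSO control, is added by pintool to medium alone, comprising DMEM and 10% FBS. Emission at 535 nm following 485 nm excitation is quantified against fluorescein.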

[20] = qHTS assay to test for compound auto fluorescence at 460 nm (blue) in HEK293 cell free culture (AID 720681)
Method in brief: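 Blue fluorescence (Ex 405/Em 460 nm, triamterene-equivalent) was read immediately after pin transfer of compound or DMSO into medium (DMEM, 10% FBS) without cells.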

Glucocorticoid receptor (Homo sapiens), sequence (P04150 whole entry, looked up): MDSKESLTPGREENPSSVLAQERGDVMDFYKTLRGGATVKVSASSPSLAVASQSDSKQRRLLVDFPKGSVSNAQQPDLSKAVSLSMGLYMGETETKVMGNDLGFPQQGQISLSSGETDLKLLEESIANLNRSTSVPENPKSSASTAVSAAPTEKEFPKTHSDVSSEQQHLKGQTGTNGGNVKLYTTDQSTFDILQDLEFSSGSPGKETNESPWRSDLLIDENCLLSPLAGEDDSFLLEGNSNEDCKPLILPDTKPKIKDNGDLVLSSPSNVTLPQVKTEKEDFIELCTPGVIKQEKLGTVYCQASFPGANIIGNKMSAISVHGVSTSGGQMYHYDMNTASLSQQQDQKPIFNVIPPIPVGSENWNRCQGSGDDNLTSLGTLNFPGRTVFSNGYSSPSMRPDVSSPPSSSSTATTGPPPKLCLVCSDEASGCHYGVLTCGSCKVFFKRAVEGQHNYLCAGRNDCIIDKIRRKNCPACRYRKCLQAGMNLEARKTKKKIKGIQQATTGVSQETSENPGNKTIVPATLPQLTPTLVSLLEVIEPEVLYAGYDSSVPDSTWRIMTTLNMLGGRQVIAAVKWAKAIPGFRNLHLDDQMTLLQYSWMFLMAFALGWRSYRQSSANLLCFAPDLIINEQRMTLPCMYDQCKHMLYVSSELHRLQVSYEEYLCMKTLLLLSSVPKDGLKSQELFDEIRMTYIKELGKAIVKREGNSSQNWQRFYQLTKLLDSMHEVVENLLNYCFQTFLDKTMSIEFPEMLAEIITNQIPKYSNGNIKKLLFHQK

Row | Structure (SMILES) | Potency [1] | Potency [2] | Potency [3] | Potency [4] | outcome [5] | outcome [6] | outcome [7] | outcome [8] | outcome [9] | outcome [10] | outcome [11] | outcome [12] | outcome [13] | Potency [14] | Potency [15] | Potency [16] | outcome [17] | outcome [18] | outcome [19] | outcome [20]
1 | c1ccc2c(c1)CCCC2 | inactive | inactive | inactive | inactive | inactive | inactive | inactive | inactive | inactive | inactive | inactive | inactive | inactive | inactive | – | – | – | – | – | –
2 | O=C(O)c1cc(Oc2ccc(C(F)(F)F)cc2Cl)ccc1[N+](=O)[O-] | – | inactive | inactive | inactive | inactive | inactive | inactive | inactive | inactive | inactive | inactive | inactive | inactive | inactive | inactive | inactive | inactive | inactive | inactive | –
3 | CNC(=O)O/N=C/C(C)(C)S(C)=O (centres undefined) | – | inactive | inactive | inactive | inactive | inactive | inactive | inactive | inactive | inactive | inactive | inactive | inactive | inactive | inactive | inactive | – | – | – | –
4 | O=S(=O)(O)OOS(=O)(=O)O | – | inactive | – | – | inactive | inactive | inactive | inactive | inactive | inactive | inactive | inactive | – | – | inactive | – | – | – | inactive | inactive
5 | CNC(=O)O/N=C/C(C)(C)S(C)(=O)=O | inactive | inactive | – | inactive | inactive | inactive | inactive | inactive | inactive | inactive | inactive | inactive | inactive | inactive | – | inactive | – | inactive | inactive | –
6 | O=P1(NCCCl)OCCCN1CCCl (centres undefined) | – | inactive | – | inactive | inactive | inactive | – | inactive | inactive | inactive | inactive | inactive | inactive | inactive | – | inactive | inactive | inactive | – | inactive
7 | Nc1ccc(N)cc1 | – | 29.8 µM (active) | inactive | inactive | inactive | inactive | – | inactive | inactive | inactive | inactive | inactive | – | – | – | 841 nM (active) and 5.47 µM (active) and 3.86 µM (active) | – | inactive | inactive | inactive
8 | C=C(C)C(=O)OCC(CC)CCCC (centres undefined) | inactive | inactive | – | – | inactive | inactive | – | inactive | inactive | inactive | inactive | inactive | inactive | inactive | – | – | – | – | inactive | –
9 | O=[N+]([O-])c1ccc(Cl)c(Cl)c1 | – | inactive | – | inactive | inactive | inactive | – | inactive | inactive | inactive | inactive | inactive | inactive | inactive | inactive | inactive | inactive | inactive | inactive | inactive
10 | OCCCCO | inactive | – | – | inactive | inactive | inactive | inactive | inactive | inactive | inactive | inactive | inactive | inactive | inactive | inactive | inactive | inactive | – | inactive | inactive
11 | CN(C)C(=O)Cl | – | inactive | – | inactive | inactive | inactive | – | inactive | inactive | inactive | inactive | inactive | inactive | inactive | inactive | inactive | – | – | inactive | inactive
12 | CNc1cnn(-c2cccc(C(F)(F)F)c2)c(=O)c1Cl | inactive | – | inactive | inactive | inactive | inactive | – | inactive | inactive | inactive | inactive | inactive | inactive | inactive | inactive | inactive | – | inactive | – | –
13 | C=CC(=O)OCC(CC)CCCC (centres undefined) | inactive | – | – | inactive | inactive | inactive | – | inactive | inactive | inactive | inactive | inactive | inactive | inactive | – | inactive | – | – | – | –
14 | CCCCCCCCCCCCCCCCCC(=O)O | – | – | – | inactive | inactive | inactive | inactive | inactive | inactive | inactive | inactive | inactive | – | – | – | inactive and 54.1 µM (active) | inactive | inactive | inactive | inactive
15 | NNc1ccccc1 | – | inactive | – | inactive | inactive | inactive | – | inactive | inactive | inactive | inactive | inactive | – | – | – | inactive | – | – | – | inactive
16 | Sc1ccccc1 | – | inactive | inactive | inactive | inactive | inactive | inactive | inactive | inactive | inactive | inactive | inactive | inactive | inactive | – | inactive | inactive | inactive | – | inactive
